Compound activity: PubChem, Broad Institute
Rows were chosen to be rich in hits. Some 2.2% of all compounds tested hit in one or more screens of this group.
LGR2 antag = blocks bursicon-induced cAMP signaling via Drosophila LGR2; HEK293 LGR2, CRE-luciferase, bursicon-stimulated, 4 h; inhibition, % at 9.99 µM; 380,000 tested, 0.35% active; AID 720647;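 active means drop in luminescence signal, shown as inhibition above about 50% in the replicate tests, limit read from the data, passing the limit was not always enough; inconclusive means probably only some replicates passing the limit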;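 further: agonist challenge used bursicon conditioned medium at about half maximal strength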
TRPM1 prom inh = MITF TRPM1 promoter inhibition in SK-MEL-5 cells; inhibition, % at 12.5 µM; AID 488899; SK-MEL-5 TRPM1 promoter luciferase, 24 h; 330,000 tested, 0.83% active;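 active means mean inhibition across replicates of 60% or more, whatever share of single replicates reaches that level; inconclusive means some that reach 60%, reason not given; inactive means mean inhibition across replicates below 60%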
PGC1a acetyl inh = lowers PGC1a acetylation signal in U2OS cells; AlphaScreen anti-acetyl-lysine; with virally co-expressed GCN5 acetyltransferase; inhibition, % at 15.6 µM; 350,000 tested, 0.17% active; AID 651687;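 active means every replicate shows inhibition of at least 40%; inconclusive means mean inhibition at least 40% but some replicate below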
EWS-Fli inh = blocks EWS/Fli oncoprotein-driven transcription; A673 NR0B1-luciferase reporter, viability-normalised; 350,000 tested, 0.67% active; AID 651661; inhibition, % at 12.6 µM;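 active means mean inhibition of at least 50% after viability correction, with every replicate also passing that limit; inconclusive means mean reaches 50% but only one of two replicates passes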;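 further: firefly luciferase signal divided by Alamar Blue viability fluorescence both relative to DMSO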
PAX8 inh HTS = inhibitors of PAX8 transcriptional activity in RMG-I cells; RMG-I TPO-luciferase reporter, SteadyGlo, 24 h; inhibition, % at 12.6 µM; 360,000 tested, 1.2% active; AID 652154;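 active means mean replicate inhibition at least 60% with every replicate also reaching 60%; inconclusive means only one of the two criteria is met; inactive means mean below 60% and not all replicates reaching 60%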;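 further: luciferase light reporting Pax8 driven TPO promoter activity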
EBV LMP1 NFkB = reduces LMP1-driven NF-kappaB luciferase signal; 350,000 tested, 0.69% active; AID 504558; inhibition, % at 12.5 µM; LMP1-induced NF-kappaB luciferase reporter cells, luminescence; in the data active means inhibition above about 41%; inconclusive means no clear call, values can overlap the other calls
Of the large screens only hits and unclear results are named; the others gave an inactive call.

C[C@@H]1CN([C@H](C)CO)C(=O)Cc2cc(NC(=O)Cc3ccccc3)ccc2O[C@@H]1CN(C)Cc1ccc(-c2ccccc2)cc1	none (no result: TRPM1 prom inh, EBV LMP1 NFkB)
Cc1cc(C(=O)CCl)c(C)n1CCc1ccc(F)cc1	TRPM1 prom inh 88.3
CCN(CC)S(=O)(=O)c1cc(NC(=O)Cn2ncc(Cl)c(Cl)c2=O)ccc1C	TRPM1 prom inh 85, PAX8 inh HTS 93
C[C@@H]1CN([C@@H](C)CO)C(=O)c2cc(NC(=O)Nc3ccc(C(F)(F)F)cc3)ccc2O[C@H]1CN(C)C	none (no result: TRPM1 prom inh, EBV LMP1 NFkB)
O=C(Nc1ccc(F)cc1)N1CCCCN2[C@@H](CO)[C@@H](c3ccc(C#Cc4ccccc4)cc3)[C@@H]2C1	EWS-Fli inh 63, PAX8 inh HTS 77 (no result: TRPM1 prom inh, EBV LMP1 NFkB)
CCCNC(=O)[C@H]1[C@H](CO)[C@H]2Cn3c(cccc3=O)[C@H]2N1C(=O)C1CC1	none (no result: TRPM1 prom inh, EWS-Fli inh, EBV LMP1 NFkB)
COC(=O)[C@]12CCCCC=C1N(Cc1cccc3ccccc13)C(=O)[C@H](CC(=O)NCCC(C)C)C2	LGR2 antag 64 (no result: TRPM1 prom inh, PGC1a acetyl inh, EBV LMP1 NFkB)
COc1ccc(-c2cc(C(=O)N3CCCC3)no2)cc1	LGR2 antag 75, EBV LMP1 NFkB 50
C[C@@H]1CCCCO[C@H](CN(C)Cc2ccccc2)[C@@H](C)CN([C@H](C)CO)C(=O)c2cc(NC(=O)Nc3ccc(C(F)(F)F)cc3)ccc2O1	none (no result: TRPM1 prom inh, EBV LMP1 NFkB)
COc1ccccc1NC1=Nc2cccc3cccc1c23	PAX8 inh HTS 91 (no result: TRPM1 prom inh, EBV LMP1 NFkB)
C[C@@H]1CCCCO[C@@H](CN(C)Cc2ccc(Cl)c(Cl)c2)[C@@H](C)CN([C@@H](C)CO)C(=O)c2cc(NC(=O)Nc3ccc(C(F)(F)F)cc3)ccc2O1	PAX8 inh HTS 73 (no result: TRPM1 prom inh, EBV LMP1 NFkB)
O=C(CN1C(=O)c2ccccc2S1(=O)=O)c1ccc(O)c(O)c1	none
COc1ccccc1C#Cc1ccc2c(c1)O[C@@H](CN(C)Cc1ccncc1)[C@@H](C)CN([C@H](C)CO)S2(=O)=O	none (no result: TRPM1 prom inh, EBV LMP1 NFkB)
O=C(C[C@@H]1C[C@H]2c3cc(NC(=O)C4CCOCC4)ccc3O[C@H]2[C@@H](CO)O1)NCc1ccc(Oc2ccccc2)cc1	none (no result: TRPM1 prom inh, EBV LMP1 NFkB)
O=S1(=O)C=C(Sc2nnc(-c3ccccc3)o2)c2ccccc21	TRPM1 prom inh 96 (no result: LGR2 antag, EWS-Fli inh, PAX8 inh HTS)
O=Cc1cc(OCc2ccccc2)ccc1[B-](F)(F)F	EBV LMP1 NFkB 55
CCCNC(=O)N(C)C[C@@H]1Oc2ncc(C#Cc3ccncc3)cc2C(=O)N([C@@H](C)CO)C[C@H]1C	none (no result: TRPM1 prom inh, PAX8 inh HTS, EBV LMP1 NFkB)
COc1ccc(N(C(=O)Cc2cccs2)C(C(=O)NC2CCCC2)c2ccncc2)cc1 (configuration not stated)	none (no result: PGC1a acetyl inh)
C[C@H]1CN([C@@H](C)CO)C(=O)c2cc(C#CC3CCCC3)cnc2O[C@@H]1CN(C)C(=O)C1CC1	none (no result: TRPM1 prom inh, PAX8 inh HTS, EBV LMP1 NFkB)
Cc1ccc(-c2ccc([C@@H]3[C@@H](CO)N4CCCCN(S(=O)(=O)c5cccc(C)c5)C[C@H]34)cc2)cc1	none (no result: LGR2 antag, TRPM1 prom inh, EBV LMP1 NFkB)
N#Cc1cccc(C#N)c1NCC1CCCO1 (configuration not stated)	PGC1a acetyl inh 43
Cc1nc([N+](=O)[O-])c(Sc2nc3ccccc3n2C)n1Cc1ccccc1	TRPM1 prom inh 63 (no result: EWS-Fli inh)
CCCNC(=O)N[C@@H]1CC[C@@H](CCn2cc(-c3cccc(F)c3)nn2)O[C@@H]1CO	none (no result: TRPM1 prom inh, EBV LMP1 NFkB)
Cc1nc2c(-c3ccccc3)c(C)[nH]n2c(=O)c1Cc1ccccc1	none
CC[C@]12c3[nH]c4cc(CCC(=O)N(C)C)ccc4c3CCN1C(=O)[C@@H](CC(=O)NC/C=C(\C)CCC=C(C)C)C[C@@H]2C(=O)N1CCN(C(=O)C2CC2)CC1	none (no result: PGC1a acetyl inh)
O=C(Nc1ccccc1)N1CCCCN2[C@@H](CO)[C@H](c3ccc(C#Cc4ccccc4)cc3)[C@@H]2C1	PAX8 inh HTS 72 (no result: TRPM1 prom inh, EBV LMP1 NFkB)
COP(=O)(OC)c1ccc(NCc2cc(O)ccc2O)cc1	none (no result: PGC1a acetyl inh)
O=C1/C(=N\S(=O)(=O)c2cccs2)C([n+]2cccc(Cc3ccccc3)c2)=C([O-])c2ccccc21	TRPM1 prom inh 91 (no result: LGR2 antag, EWS-Fli inh, PAX8 inh HTS)
C[C@H]1CCCCO[C@@H](CN(C)Cc2ccccc2)[C@@H](C)CN([C@@H](C)CO)C(=O)c2cc(NC(=O)Nc3ccc(C(F)(F)F)cc3)ccc2O1	PAX8 inh HTS 108.5 (no result: TRPM1 prom inh, EBV LMP1 NFkB)
O=[N+]([O-])c1ccc(O)c(-c2cc(C(F)(F)F)nc(-c3ccccc3)n2)c1	TRPM1 prom inh 89, PAX8 inh HTS 107 (no result: PGC1a acetyl inh)
